# In ChEMBL document CHEMBL1157539, “Thousands of chemical starting points for antimalarial lead identification” (Nature, 2010):
# Test system: Plasmodium falciparum
# Test: GSK_TCMDC: Inhibition of Plasmodium falciparum Dd2 in whole red blood cells, using parasite LDH activity as an index of growth. Test compounds present at 2uM
# Assay type: functional
row,Structure (SMILES),Inhibition [%]
1,COC(=O)CCCCOc1cc(Cc2cnc(N)nc2N)cc(OC)c1OC,0
2,c1ccc2c3c(ccc2c1)Sc1c(ccc2ccccc12)N3,31
3,CN1CCN(c2ccnc3ccc(NC(=O)Cc4ccc5ccccc5c4)cc23)CC1,89
4,c1cc2[nH]c(CCCc3nc4cc(C5=N[C@H]6CCCC[C@H]6N5)ccc4[nH]3)nc2cc1C1=N[C@@H]2CCCC[C@@H]2N1,84
5,Cc1ccc(O)cc1Nc1ccnc2cc(-c3ccc(CN4CCCCC4)o3)ccc12,99
6,O=C(Nc1ccc(OC2CCN(Cc3ccc(F)cc3)C2)cc1)c1cccs1.O=C(O)C(F)(F)F (stereo not drawn),92
7,COc1ccc2nccc(N3CCN(CCNCc4ccc5c(n4)NC(=O)CO5)CC3)c2c1.Cl,5
8,Cc1noc(C)c1-c1ccc2c(Nc3ccccc3C(C)(C)C)c(C(=O)NCc3ccccc3)cnc2c1.Cl,89
9,CCN1C(=O)C(CC(=O)Nc2cccc(Cl)c2)N(Cc2ccc(OC)c(OC)c2)C1=S (stereo not drawn),68
10,CN1CCCC(CN2CCN(Cc3ccc(-c4ccc(-c5nc6ccccc6[nH]5)cc4)cc3)CC2)C1.O=C(O)C(F)(F)F (stereo not drawn),100
11,CCC(CC)(Cc1ccccc1)NC(=O)[C@H](Cc1ccc(OC)c(OC)c1)Nc1ccc(C#N)c2ccccc12.O=C(O)C(F)(F)F,69
12,CNS(=O)(=O)c1ccc(NC(=O)c2cc(-c3cccnc3)nc3ccc(Br)cc23)cc1,55
13,N#Cc1ccc(-n2cc(C(=O)Nc3ccc4c(c3)CCN(C3CCC3)CC4)c(C(F)(F)F)n2)cc1.O=C(O)C(F)(F)F,99
